High-throughput results as filed in PubChem BioAssay.
Rows were chosen to be rich in hits. Some 4% of all compounds tested hit in one or more screens of this group.
D1 ag – human D1 receptor agonism | activation, % at 2 µM | actives 1% (n = 360,000) | HEK293 T-REx D1 cells, calcium flux, agonist mode
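Inducible HEK293 T-REx D1 cells, force-coupled to calcium signalling, were plated at 4000 cells/well with tetracycline and held overnight at 30 C. After no-wash calcium dye loading, compound-evoked calcium rise over 180 s flagged agonists.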
D1 PAM – enhances dopamine response at the human D1 receptor | P21728 | HEK293 TREx D1 cells, calcium flux, dopamine EC20 potentiation | potentiation, % at 10 µM | actives 0.036% (n = 360,000); in the data active means potentiation above about 30%
D1 antagonist – blocks dopamine activation of the human D1 receptor. actives 3.2% (n = 360,000). activity change, negative = inhibition, % at 10 µM. HEK293 TREx D1 cells, calcium flux, dopamine EC80; active compounds read low. P21728. AID 504652; in the data active means activity change below about -30%
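Antagonism measured as reduced calcium response to an EC80 dopamine addition following 180 s compound pre-read; cells were inducible HEK293 Trex D1 plated overnight at 30 C, read kinetically at 1 cycle/sec.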
TRHR enhancer – allosterically enhances the human TRH receptor; P34981; TRHR cells, fluo-8 calcium fluorescence, EC20 TRH enhancement; enhancement, % at 2 µM; actives 0.66% (n = 360,000); AID 493056; in the data active means enhancement above about 30%
Target sequence (P34981 whole entry, looked up): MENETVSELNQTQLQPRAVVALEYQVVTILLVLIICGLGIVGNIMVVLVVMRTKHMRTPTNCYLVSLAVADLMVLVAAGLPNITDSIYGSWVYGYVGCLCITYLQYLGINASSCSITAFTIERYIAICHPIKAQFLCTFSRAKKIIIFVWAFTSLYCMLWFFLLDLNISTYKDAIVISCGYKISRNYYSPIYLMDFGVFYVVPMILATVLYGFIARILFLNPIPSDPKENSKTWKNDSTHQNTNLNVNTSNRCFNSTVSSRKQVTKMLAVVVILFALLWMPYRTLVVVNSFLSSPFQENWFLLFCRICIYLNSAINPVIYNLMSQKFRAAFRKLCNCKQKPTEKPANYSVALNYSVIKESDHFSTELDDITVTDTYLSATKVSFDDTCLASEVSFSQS
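Enhancer read-out: after compound pinning and an initial kinetic agonist-mode read, an EC20 of TRH (10 nM final) was injected and fluo-8 calcium signal (Ex 480/Em 530) followed at 1 s/cycle for 100 cycles in TRHR-expressing cells.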
Glioma ERSR ind – ER stress response induction in glioma. U87-MG GRP78 promoter luciferase reporter, 16 h. Potency, µM, usual class: activators. actives 0.02% (n = 420,000); active means well fitted activation curve with a large enough effect; further: series mostly up to about 76 µM; nearly all actives have a fitted effect of over 35% in size
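ERSR induction read as luciferase luminescence (Bright-Glo, 10 min at room temperature) in stably transfected human U87-MG glioma cells exposed to compounds for 16 h, using GRP78 as sensor.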
TRHR agonist – agonists of human TRH receptor; P34981; AID 493084; activation, % at 2 µM; actives 0.18% (n = 360,000); TRHR cells, calcium flux fluo-8, FDSS agonist mode
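In this calcium-flux screen, cells bearing human TRHR are dye-loaded with fluo-8, baselined for 10 cycles, then exposed to library compounds; positive kinetic calcium responses during the agonist phase mark hits, with TRH as control.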
Of the large screens only hits and unclear results are named; the others gave an inactive call; ! = a repeat was not active. Unless noted, no stated cut-off is given here; in the data, active means activation above about 30%; inactive means the rest.

Cc1nn(-c2ccccc2)c(Cl)c1/C=N/Nc1ccc(S(=O)(=O)Nc2ccccc2C(=O)O)cc1[N+](=O)[O-]	D1 antagonist -31.7
CC[C@H](C)[C@H](NC(=O)[C@H](CC(C)C)NC(=O)[C@H](CC(N)=O)NC(=O)[C@@H](NC(=O)[C@@H](N)Cc1ccc(O)cc1)[C@@H](C)CC)C(=O)N[C@@H](Cc1ccc(O)cc1)C(=O)N[C@@H](CCCN=C(N)N)C(=O)N[C@@H](CC(C)C)C(=O)N[C@@H](CCCN=C(N)N)C(=O)N[C@@H](Cc1ccc(O)cc1)C(N)=O	none (no result: D1 ag, D1 PAM, D1 antagonist, TRHR enhancer, TRHR agonist)
O=C(OCc1ccc(Br)cc1)c1cccnc1Cl	none
Cc1cccc(N(CC(=O)NCCSCc2ccccc2)S(C)(=O)=O)c1C	none
Fc1ccc(C2CC(c3ccco3)=NN2c2ccccc2)cc1 (configuration not stated)	none
CC1(C)C2CC=C(/C=N/NC(=O)c3ccc(O)cc3)C1C2 (configuration not stated)	D1 antagonist -32
Cc1onc(-c2ccccc2)c1C(=O)N/N=C/c1ccccc1OC(C)C	D1 antagonist -31.5
CCC1CN(Cc2cn[nH]c2-c2ccccc2)Cc2cc(OC)ccc2O1 (configuration not stated)	none (no result: D1 ag, D1 PAM, D1 antagonist, TRHR enhancer, TRHR agonist)
COc1ccc(Cl)cc1N/C(N)=N/c1nc(C)cc(C)n1	D1 antagonist -69.5
COC(=O)C1=NN(C(=O)c2cccc(Cl)c2)C(O)(C(C)(C)C)C1 (configuration not stated)	D1 ag 31
CCc1ccc(OCC(=O)NC2CCCCC2)c(Br)c1	none
CCOc1cccc(C2CC(=O)Nc3cc4c(cc32)OCCO4)c1 (configuration not stated)	D1 ag 45.3, D1 antagonist -32.0
CN(Cc1ccccc1)CC(O)COc1ccc(CNCc2cccnc2)cc1 (configuration not stated)	none
CCOC(=O)C1=C(CN2CCN(c3cccc(OC)c3)CC2)NC(=O)NC1c1ccc(OC)cc1 (configuration not stated)	none
COc1ccccc1N1CCN(Cc2cccc(OC)c2OC)CC1	D1 antagonist -42
COc1ccccc1C(=O)NC(CCSC)C(=O)NCCCSc1ccccc1 (configuration not stated)	D1 ag 92
COc1cc2c(cc1OC)CN(C(=S)Nc1ccc(Cl)cc1)CC2	D1 antagonist -35
O=C(NC1=NCCS1)c1ccc(Cl)c(S(=O)(=O)N2CCCCC2)c1	none
CC(=O)Nc1ccc(S(=O)(=O)NC2CC(=O)N(c3ccc4c(c3)OCCO4)C2)cc1 (configuration not stated)	TRHR enhancer 39.8
COc1ccc2oc(=O)c(C(=O)NCCc3c(C)[nH]c4c(C)cccc34)cc2c1	TRHR enhancer 51
Cc1ccccc1OCC(=O)Nc1ccc(N2CCN(C)CC2)c(Cl)c1	D1 ag 35, D1 antagonist -71 (no result: D1 PAM)
CC(=O)c1c(C)[nH]c(C(=O)COC(=O)c2nccnc2N)c1C	none (no result: D1 PAM)
COc1ccc(C2C(C(=O)N3CCN(c4ccccc4F)CC3)c3ccccc3C(=O)N2C)cc1 (configuration not stated)	D1 antagonist -83
O=C(CSc1nnc(-c2ccncc2)o1)Nc1ccccc1C(F)(F)F	none
CC(C)(C)C(=O)OCc1cc(=O)n2nc(C3CC3)sc2n1	none
Cc1cc2c(n1-c1ccc(C(=O)NCCc3ccccc3)cc1)CCC(C)C2 (configuration not stated)	none
CO[C@H]1COC(=O)[C@H](C)NC(=O)C/C=C\[C@@H](C)[C@H](OC)COC(=O)[C@@H](OCc2ccccc2)/C=C\[C@@H]1C	none (no result: D1 ag, D1 PAM, D1 antagonist, TRHR enhancer, TRHR agonist)
CCN(CC)CCNc1nc(C(F)(F)F)nc2c1nnn2Cc1ccccc1	D1 antagonist -92
O=C(O)c1ccc2c(c1)C(=O)N([C@H](Cc1ccc(F)cc1)C(=O)O)C2=O	none (no result: Glioma ERSR ind)
CCN(CC)CCn1c(C)nc2ccccc21	none
O=C(Nc1cccc2ccccc12)N(CCO)C1CCS(=O)(=O)C1 (configuration not stated)	D1 antagonist -71
COc1ccc(-c2nnn(CC(=O)N(CC(=O)NC3CCCC3)c3ccccc3F)n2)cc1OC	none
CCOc1ccc(CCNC(=O)COC(=O)c2ccc(C)c([N+](=O)[O-])c2)cc1OCC	D1 antagonist -46.9
COC(=O)Cc1c(C)c2ccc(OCC(=O)N3CCC(C)CC3)c(C)c2oc1=O	none
Cc1ccc(-c2c(C(=O)N/N=C/c3ccc(OC(C)C)cc3)nnn2-c2nonc2N)cc1	D1 ag 55, TRHR enhancer 33
CC(=O)Nc1ccc(-c2cc(C(=O)O)c3ccc(C)cc3n2)cc1	none
O=C(COC(=O)c1ccc(F)cc1)NCC1CCCCC1	none (no result: D1 ag, D1 PAM, D1 antagonist, TRHR enhancer, TRHR agonist)
Cc1cc2c(n1-c1ccc(C(=O)NCc3cccc(Br)c3)cc1)CCC(C)C2 (configuration not stated)	D1 antagonist -60
CCCNC(=O)c1nnsc1S(=O)(=O)c1ccc(Cl)cc1	D1 antagonist -38.8
O=C(NCCc1ccccc1)c1cc(Sc2cccc(Cl)c2)nc2ccccc12	D1 antagonist -43.4
COc1ccccc1C(CNC(=O)CNC(=O)c1ccc(C)c(C)c1)N1CCCC1 (configuration not stated)	none (no result: D1 PAM)
CCCc1ccc(C(C)NC(=S)NC2CCCCC2)cc1 (configuration not stated)	D1 ag 36
CCCCC(=O)NNC(=S)NC(=O)c1ccc(C)cc1	D1 ag 60
O=C(Nc1cccc(C(F)(F)F)c1)Nc1ccc2snnc2c1	D1 ag 37, D1 antagonist -69
COc1ccc(-c2noc(N3CCC(C(=O)Nc4ccccc4OC)CC3)n2)cc1	D1 antagonist -34
CCCc1cc(Nc2ccccc2C)n2ncnc2n1	TRHR enhancer 35
C#CCOCCOCCOCCNc1nc(N2CCN(C(=O)CCCCCCCCCCNC(=O)[C@H]([C@@H](C)CC)n3cc(CCCCN=C(N)N)nn3)CC2)nc(N2CCN(C(=O)CCCCCCCCCCNC(=O)[C@H](CCCN=C(N)N)n3cc(C[C@@H](C)CC)nn3)CC2)n1	none (no result: Glioma ERSR ind)
O=C(CCCN1CC=C(n2c(=O)[nH]c3ccccc32)CC1)c1ccc(F)cc1	D1 antagonist -71
COc1ccc(OC)c(N/C(N)=N/c2nc(C)cc(C)n2)c1	none
COc1ccccc1OCCC(=O)OCC(=O)NCc1ccc(F)cc1	none (no result: D1 ag, D1 PAM, D1 antagonist, TRHR enhancer, TRHR agonist)
COC(=O)c1cc(Br)c(=O)n(CC(C)C)c1	TRHR enhancer 31
O=S(=O)(c1ccccc1Br)N(Cc1ccccc1)Cc1ccco1	none (no result: D1 ag, D1 PAM, D1 antagonist, TRHR enhancer, TRHR agonist)
O=C(OCC1OC(OC(=O)c2cc(O)c(O)c(OC(=O)c3cc(O)c(O)c(O)c3)c2)[C@@H](OC(=O)c2cc(O)c(O)c(OC(=O)c3cc(O)c(O)c(O)c3)c2)C(OC(=O)c2cc(O)c(O)c(OC(=O)c3cc(O)c(O)c(O)c3)c2)C1OC(=O)c1cc(O)c(O)c(OC(=O)c2cc(O)c(O)c(O)c2)c1)c1cc(O)c(O)c(OC(=O)c2cc(O)c(O)c(O)c2)c1 (some centres not stated)	none (no result: D1 ag, D1 PAM, D1 antagonist, TRHR enhancer, TRHR agonist)
CC(=O)Nc1ccc(NC(=O)C2CCN(c3ccc(C(F)(F)F)cn3)CC2)cc1	none
Nc1ccc(-c2c3ccc(=O)cc-3oc3cc(O)ccc23)cc1C(=O)O	D1 ag 245, TRHR agonist 152
O=C(C1COc2ccccc2O1)N1CCN(c2nc3ccccc3s2)CC1 (configuration not stated)	D1 antagonist -62
CCCOc1ccc(F)cc1-c1cc(C(=O)NCc2cccs2)[nH]n1	none (no result: D1 ag, D1 PAM, D1 antagonist, TRHR enhancer, TRHR agonist)
COc1ccc(-c2c(C)nn3c(C(F)(F)F)cc(C)nc23)cc1OC	D1 antagonist -56
COC(=O)c1ccc(Cn2c(SCc3cccc(C)c3)nc3ccncc32)cc1	D1 ag 52, D1 antagonist -32
CCN1C(=O)/C(=C/c2ccc(N3CCCC3)cc2)NC1=S	D1 ag 241.7, D1 antagonist -52.5, TRHR agonist 110.6
Cc1cccc2cc(CN(Cc3ccco3)C(=O)Nc3cccc(C#N)c3)c(Cl)nc12	D1 antagonist -55.0
CC1CN(C(=O)COC(=O)c2ccc(C#N)cc2)CC(C)O1 (configuration not stated)	none
Cc1ccc(S(=O)(=O)N2CCOC23CCN(S(=O)(=O)c2c(C)cc(C)cc2C)CC3)cc1	none
